LmPK inh = qHTS Assay for Inhibitors of Leishmania Mexicana Pyruvate Kinase (LmPK) | purified LmPK, Kinase-Glo ATP luminescence, 1 h | Potency, µM (top dose mostly 57.5 µM), inactives show at the top dose activity change, negative = inhibition, hits mostly inhibitors | hit rate 0.37% among 290,000 | AID 1721, 2009; further: potency means the concentration at half of the fitted maximal effect; on the % scale 0 is the no-effect control and ±100 the full control effect
Target sequence (Q27686 whole entry, looked up): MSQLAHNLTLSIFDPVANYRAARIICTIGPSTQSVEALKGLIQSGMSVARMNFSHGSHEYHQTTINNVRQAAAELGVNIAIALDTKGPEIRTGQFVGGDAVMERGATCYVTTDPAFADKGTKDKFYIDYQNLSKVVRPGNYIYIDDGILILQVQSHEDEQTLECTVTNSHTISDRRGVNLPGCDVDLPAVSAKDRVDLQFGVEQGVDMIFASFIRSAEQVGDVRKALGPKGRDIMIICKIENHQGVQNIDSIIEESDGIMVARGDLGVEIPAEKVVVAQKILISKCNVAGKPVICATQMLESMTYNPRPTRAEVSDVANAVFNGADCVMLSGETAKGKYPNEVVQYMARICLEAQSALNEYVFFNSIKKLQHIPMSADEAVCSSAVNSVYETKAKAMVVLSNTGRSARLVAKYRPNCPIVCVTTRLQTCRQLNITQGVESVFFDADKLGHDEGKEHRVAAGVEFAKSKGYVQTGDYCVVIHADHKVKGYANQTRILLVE
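qHTS format; LmPK 0.1 nM; substrates PEP 0.5 mM and ADP 0.1 mM. One-hour room-temperature incubation, then coupled luciferase luminescence; 0.5 nM enzyme wells mark activation.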
Shiga inhibitor = A qHTS for Small Molecule Inhibitors of Shiga Toxin | Vero cells, Shiga toxin protein synthesis inhibition reporter | inhibition, % at 38.7 µM | hit rate 9.2% among 290,000; in the data active means inhibition mostly above about 28%, no sharp cut-off; inactive means mostly below about 43%; further: 0% is about no effect
RE007 growth inh = qHTS Assay for Inhibitors of the HIV-1 protein Vpr; AID 651644, 2012; Potency, µM (series often up to 92.2 µM), for inactives: at the top dose activity change, negative = less growth, usual class: inhibitors; S. pombe RE007 Vpr strain, BacTiter-Glo ATP luminescence, 24 h; hit rate 0.21% among 360,000; active means well fitted falling curve with a large enough effect; inconclusive means small, poorly fitted or top-dose-only effect; inactive means no such curve, though single readings can be large or run the other way; further: potency means the concentration at half of the fitted maximal effect; on the % scale 0 is the no-effect control and ±100 the full control effect; nearly all actives have a fitted effect of over 50% in size
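Fission yeast RE007 carrying one integrated HIV-1 vpr copy, seeded at OD 0.01 in PMG+AL medium with 23 nL pinned compound. Grown 24 h at 30 degrees; viability read by BacTiter-Glo luminescence after 5 min.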
CHX counter = Cycloheximide Counterscreen for Small Molecule Inhibitors of Shiga Toxin | hit rate 12% among 300,000 | max response, % | cell reporter, cycloheximide protein synthesis inhibition counterscreen; in the data active means max response mostly above about 13%, no sharp cut-off; inactive means mostly below about 14%; further: read at 38.3 µM for the half of the compounds with a filed dose; 0% is about no effect
FBPA Giardia inh = qHTS Assay for Inhibitors of Fructose-1,6-bisphosphate Aldolase from Giardia Lamblia; A8B2U2; purified Giardia FBPA; Potency, µM (series often up to 59.6 µM), inactives show top-dose activity, negative = inhibition, hits mostly inhibitors; hit rate 0.71% among 290,000; AID 2451, 2010; further: potency means the concentration at half of the fitted maximal effect; on the % scale 0 is the no-effect control and ±100 the full control effect; nearly all actives have a fitted effect of over 55% in size
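Giardia FBPA (40 nM reagent) was preincubated 10 min at RT with compound (up to 57.5 uM final), then substrate plus GAPDH/TPI/NAD/arsenate coupling system with diaphorase/resazurin was added; resorufin fluorescence (525/598 nm) was read after 20 min.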
Tb PYK inh = qHTS of Trypanosoma Brucei Inhibitors; pyruvate kinase (Trypanosoma brucei), Q57TT1; hit rate 0.12% among 410,000; TbPYK enzyme, Kinase-Glo Plus ATP luminescence, 45 min; AID 624173, 2012; Potency, µM (doses to about 76.8 µM), without a hit: at the top dose activity, negative = inhibition, actives largely listed as inhibitors; further: potency means the concentration at half of the fitted maximal effect; on the % scale 0 is the no-effect control and ±100 the full control effect; nearly all actives have a fitted effect of over 50% in size
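Assay buffer: 50 mM TEA pH 7.2, 100 mM KCl, 10 mM MgCl2, 0.05% BSA, 0.01% Tween-20. Pyruvate kinase from T. brucei plus substrate met compound, then ADP (130 uM final). Luminescence was read post 45 min RT.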
* = called active by the depositor; [ ] = another dose, or the depositor's remark. The full list was thinned out, with hits kept by preference. Unless noted, the call rests on the fitted dose curve; in most records, active means well fitted curve in the direction sought with a large enough effect; inconclusive means small, poorly fitted or top-dose-only effect, or another doubt; inactive means no such curve, though single readings can be large; an effect the other way counts as inactive or inconclusive.

COCCNC(=S)NC(=O)c1ccc(C(C)(C)C)cc1 was read as LmPK inh -1%, Shiga inhibitor 96*, RE007 growth inh -24%, CHX counter 59*, FBPA Giardia inh -13% and Tb PYK inh -4%.
CC(=O)c1ccccc1C(=O)N1CCCC(CNC(=O)c2ccc(F)cc2)C1 (stereo unspecified) was read as RE007 growth inh 11% and Tb PYK inh 5%.
O=C(Nc1nnc(-c2ccccc2)s1)c1ccccc1F was read as LmPK inh -5%, Shiga inhibitor 59*, RE007 growth inh 2%, CHX counter 74*, FBPA Giardia inh -29% and Tb PYK inh 4%.
COc1ccc(/C=N/n2c(C)nc3ccccc3c2=O)cc1 was read as LmPK inh 1%, Shiga inhibitor 38, RE007 growth inh 12%, CHX counter -2, FBPA Giardia inh 2% and Tb PYK inh 2%.
`O=C(Nc1ccc2[nH]c(=O)c(=O)[nH]c2c1)c1cccc(F)c1` gave Tb PYK inh 3%.
Cn1c(/N=C/c2cccs2)nc2ccccc21 was read as LmPK inh 14µM*, Shiga inhibitor -13, RE007 growth inh -3%, CHX counter -6, FBPA Giardia inh -2% and Tb PYK inh -14%.
For COc1ccc(Cc2nc3ccc(C(=O)N4C[C@@H](C)O[C@@H](C)C4)cc3o2)cc1OC the results were LmPK inh 0%, Shiga inhibitor 62*, RE007 growth inh -10%, CHX counter 44* and Tb PYK inh -5%.
Screening CCn1nnc(NC(=O)COc2ccc([N+](=O)[O-])cc2)n1 returned LmPK inh -2%, Shiga inhibitor 23, RE007 growth inh 6%, CHX counter 19*, FBPA Giardia inh 1% and Tb PYK inh -4%.
Cc1nc2cc(NC(=O)N3CCC(c4ccccc4)C3)ccc2n1C (stereo unspecified) was read as LmPK inh -2%, Shiga inhibitor 99*, RE007 growth inh -23%, CHX counter 27*, FBPA Giardia inh -2% and Tb PYK inh -9%.
Cc1ccc(S(=O)(=O)N(C)C)cc1NC(=O)C(C)OC(=O)c1ccc2c(=O)n3c(nc2c1)CCC3 (stereo unspecified) was read as RE007 growth inh -8% and Tb PYK inh 1%.
Cc1occc1C(=O)N=Nc1c(O)[nH]c2ccc(Br)cc12 was read as LmPK inh -16%, Shiga inhibitor 75*, CHX counter 33* and FBPA Giardia inh 1%.
CC(C)n1c(=O)[nH]c2ccccc21 was read as LmPK inh 0%, Shiga inhibitor -2, RE007 growth inh -14%, CHX counter -3, FBPA Giardia inh 23% and Tb PYK inh 1%.
Screening O=C(NCCc1ccc(Cl)cc1)C1CCN(C(=O)c2ccc(F)cc2)CC1 returned LmPK inh 3%, Shiga inhibitor -3, RE007 growth inh -7%, CHX counter -3, FBPA Giardia inh 15% and Tb PYK inh 0%.
COc1ccc(C(=O)NCc2nnc(SCC(=O)Nc3nc4ccccc4s3)o2)cc1 was read as LmPK inh 0%, Shiga inhibitor 12, RE007 growth inh 8%, CHX counter -3, FBPA Giardia inh 3% and Tb PYK inh -8%.
Screening CCN(CC)S(=O)(=O)c1ccc2oc(C(=O)N(C)Cc3ccccc3)c(C)c2c1 returned Tb PYK inh 1%.
Screening CCc1ccc(C(=O)NNc2cc(Cl)ccc2Cl)cc1 returned LmPK inh 3%, Shiga inhibitor 13, RE007 growth inh 1%, CHX counter 2, FBPA Giardia inh 0% and Tb PYK inh -25%.
For O=c1/c(=C/c2ccc(O)c([N+](=O)[O-])c2)sc2nc3ccccc3n12 the results were LmPK inh -6%, Shiga inhibitor 94*, RE007 growth inh -18%, CHX counter 33*, FBPA Giardia inh -6% and Tb PYK inh -7%.
Screening O=C(O)CNC(=O)/C(=C\c1cccc([N+](=O)[O-])c1)NC(=O)c1ccco1 returned LmPK inh -1%, Shiga inhibitor -5, RE007 growth inh 13%, CHX counter -6, FBPA Giardia inh -2% and Tb PYK inh -7%.
Screening CCOc1ccc(CNC(=S)N/N=C/c2ccc(OC)c(OC)c2)cc1 returned LmPK inh 1%, Shiga inhibitor -9, RE007 growth inh 14%, CHX counter -4, FBPA Giardia inh 5% and Tb PYK inh -3%.
Screening Cc1ccc(CNC(=O)CN(c2cc(C)cc(C)c2)S(=O)(=O)c2c(C)noc2C)cc1 returned Tb PYK inh -1%.
`Cc1cccc(N=c2oc3cc(O)ccc3cc2C(N)=O)c1` gave LmPK inh 3%, Shiga inhibitor 39*, RE007 growth inh -12%, CHX counter 27*, FBPA Giardia inh 6% and Tb PYK inh -1%.
Screening CC(C)c1ccc(NC(=O)Cc2ccc(NC(=O)N3CCCCc4ccccc43)cc2)cc1 returned Tb PYK inh 0%.
`CCCCn1c(=NC(=O)C(C)(C)Oc2ccc(Cl)cc2)c(C(=O)OCC)cc2c(=O)n3ccccc3nc21` gave Tb PYK inh -1%.
Screening CC(=O)Nc1ccc(OCc2ccc3c(c2)OCO3)cc1 returned LmPK inh -13%, Shiga inhibitor 167*, RE007 growth inh -4%, CHX counter 46*, FBPA Giardia inh -2% and Tb PYK inh -13%.
For CCN(CC)c1ccc2cc(-c3nc4ccccc4n3C)c(=O)oc2c1 the results were LmPK inh 17%, Shiga inhibitor 80*, RE007 growth inh -13%, CHX counter 37*, FBPA Giardia inh -18% and Tb PYK inh 6%.
Screening Cc1ccc(-c2nnc(-c3cccc(NC(=O)c4cccs4)c3)o2)cc1 returned LmPK inh 4%, Shiga inhibitor 39*, RE007 growth inh 0%, CHX counter 11, FBPA Giardia inh 6% and Tb PYK inh 3%.
O=C(COc1ccc(Cl)cc1Cl)Nc1ccc(CN2CCOCC2)cc1 was read as LmPK inh -6%, Shiga inhibitor -2, RE007 growth inh -9%, CHX counter -1, FBPA Giardia inh 12% and Tb PYK inh 0%.
For O=C(c1ccc(Cl)s1)N1CCN(c2ccccc2)CC1 the results were LmPK inh 2%, Shiga inhibitor 28*, RE007 growth inh -3%, CHX counter 17*, FBPA Giardia inh 10% and Tb PYK inh -11%.
`CCOc1ccc(-n2nnnc2-c2nc3ccccc3s2)cc1` gave LmPK inh -2%, Shiga inhibitor 138*, RE007 growth inh -12%, CHX counter 60*, FBPA Giardia inh 3% and Tb PYK inh -8%.

Screens (PubChem BioAssay)
